Laboratory results: PubChem BioAssay (Tox21)
Inconclusive results are not listed. Unmarked numbers belong to inactive results. Activity calls are given as the source filed them. The call rests on the fitted dose curve.

Each compound was assayed against Vitamin D3 receptor (Homo sapiens) (UniProt P11473) (assay: qHTS assay to identify small molecule agonists of the vitamin D receptor (VDR) signaling pathway (AID 743222)). Details: HEK293T VDR-UAS-bla, beta-lactamase FRET ratio, 16 h; series mostly up to 63.5 µM.
Sequence of Vitamin D3 receptor (Homo sapiens) (P11473 whole entry, looked up): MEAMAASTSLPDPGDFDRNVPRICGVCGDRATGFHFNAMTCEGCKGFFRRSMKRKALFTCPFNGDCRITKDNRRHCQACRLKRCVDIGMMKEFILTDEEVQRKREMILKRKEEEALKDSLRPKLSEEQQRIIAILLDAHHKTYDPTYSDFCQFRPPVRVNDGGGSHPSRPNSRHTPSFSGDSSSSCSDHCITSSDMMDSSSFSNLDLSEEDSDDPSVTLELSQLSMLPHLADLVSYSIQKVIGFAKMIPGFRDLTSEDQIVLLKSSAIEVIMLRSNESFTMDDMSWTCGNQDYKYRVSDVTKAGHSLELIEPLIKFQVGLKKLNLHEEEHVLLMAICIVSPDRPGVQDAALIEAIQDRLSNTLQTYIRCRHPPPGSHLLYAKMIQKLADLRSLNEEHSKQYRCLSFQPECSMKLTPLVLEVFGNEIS
How it was run: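 Using LiveBLAzer B/G FRET detection, agonism was scored in VDR-bla cells exposed overnight (16 h, 37C) to DMSO-dissolved compounds; substrate incubation was 2 h at room temperature.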
On the % scale 0 is the no-effect control and ±100 the full control effect.

SMILES | outcome | activation
C[N+]1(C)[C@@H]2CC(OC(=O)[C@H](CO)c3ccccc3)C[C@H]1[C@@H]1O[C@@H]12 (some centres undefined) | inactive | 
CC1=NN(c2cccc(S(=O)(=O)O)c2)C(=O)C1 | inactive | 
CC(=O)Nc1ccc(OCC(O)CNC(C)C)cc1 (centres undefined) | inactive | 
C[C@H]1C[C@H]2[C@@H]3CCC4=CC(=O)C=C[C@]4(C)[C@H]3C(=O)C[C@]2(C)[C@@]1(O)C(=O)CO | inactive | 
CN(C)C(=O)Oc1cccc([N+](C)(C)C)c1 | inactive | 
CC(CO)(CO)[N+](=O)[O-] | inactive | 
CC(C#N)(CCC(=O)O)N=NC(C)(C#N)CCC(=O)O (centres undefined) | inactive | 
CCN1CCOCC1 | inactive | 
CC(C)NNC(=O)c1ccncc1 | inactive | 
CCCC[N+](C)(CCCC)CCCC | inactive | 
CCC(C)(CN(C)C)OC(=O)c1ccccc1 (centres undefined) | inactive | 
C=CN1CCCCCC1=O | inactive | 
C1CCC2(CCCCO2)OC1 | inactive | 
CO/N=C(\C(=O)N[C@@H]1C(=O)N2C(C(=O)O)=C(CSc3nc(=O)c(O)nn3C)CS[C@H]12)c1csc(N)n1 | inactive | 
CC(=O)N1C[C@H](O)C[C@H]1C(=O)O | inactive | 
C[N+]12CCC(CC1)C(OC(=O)C(O)(c1ccccc1)c1ccccc1)C2 (centres undefined) | inactive | 
CCN[C@@H]1C[C@H](N)[C@@H](OC2OC(CN)=CCC2N)[C@H](O)[C@H]1O[C@H]1OC[C@](C)(O)[C@H](NC)[C@H]1O (some centres undefined) |  | 11.5% [at 0.554 µM]
O=C1NC(=O)C2CC=CCC12 (centres undefined) | inactive | 
N[C@H](C(=O)O)[C@@H](O)c1ccc(O)c(O)c1 | inactive | 
